# Most compounds without a hit are left out; they make up all but 6% or so of the library.
# D1 agonist = agonists of human D1 dopamine receptor | P21728 | HEK293 T-REx D1 cells, calcium flux, agonist mode | activation, % at 2 µM | 1% of 360,000 active | AID 504660; in the data active means activation above about 30%; further: 0% is about no effect
#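 Tetracycline-induced HEK293 TREx D1 cells, force-coupled to calcium signalling, were dye-loaded with a no-wash calcium kit. Compound was pin-added after a 10 s baseline. Fluorescence was read kinetically at 1 cycle/s for 180 s, with calcium rises flagged as agonism.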
# D1 potentiator = enhances dopamine response at the human D1 receptor | P21728 | HEK293 TREx D1 cells, calcium flux, dopamine EC20 potentiation | potentiation, % at 10 µM | 0.036% of 360,000 active; in the data active means potentiation above about 30%; further: 0% is about no effect
# D3 ag = agonists of human D3 dopamine receptor | P35462 | D3R DiscoveRx beta-arrestin cells, luminescence, 90 min | max activation, % | 0.58% of 410,000 active | AID 652048; in the data active means max activation above about 30%; further: 0% is about no effect
# Target sequence (P35462 whole entry, looked up): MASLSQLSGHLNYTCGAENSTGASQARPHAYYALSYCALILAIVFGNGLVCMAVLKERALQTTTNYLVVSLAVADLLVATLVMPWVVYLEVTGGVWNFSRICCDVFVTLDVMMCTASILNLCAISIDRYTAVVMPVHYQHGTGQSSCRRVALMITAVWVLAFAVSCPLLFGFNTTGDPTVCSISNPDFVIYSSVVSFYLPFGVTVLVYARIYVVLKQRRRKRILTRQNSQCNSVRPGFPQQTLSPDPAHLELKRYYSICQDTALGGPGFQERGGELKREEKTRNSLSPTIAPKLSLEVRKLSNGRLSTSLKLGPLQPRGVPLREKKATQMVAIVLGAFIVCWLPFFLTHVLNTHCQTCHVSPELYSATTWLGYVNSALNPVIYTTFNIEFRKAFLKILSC
#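 Cells at 1500/well, incubated overnight, then treated with pinned compounds (dopamine as control) for 90 min at 37 degrees C. DiscoveRx reagent added for 30 - 60 minutes at room temperature; luminescence read.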
# D1 antagonist = human D1 dopamine receptor antagonism. AID 504652. 3.2% of 360,000 active. P21728. HEK293 TREx D1 cells, calcium flux, dopamine EC80; hits give low values. activity change, negative = inhibition, % at 10 µM; in the data active means activity change below about -30%; further: on the % scale 0 is the no-effect control and ±100 the full control effect
#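 Compound effects on dopamine-evoked calcium signalling were measured in tetracycline-induced HEK293 Trex D1 cells. Dopamine at EC80 followed a 180 s compound pre-read, and fluorescence was tracked kinetically for 180 s more.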
# DRD3 antagonist = D3 dopamine receptor (human) antagonism. 2.5% of 360,000 active. P35462. max response, negative = inhibition, %. AID 652054. D3R cells, DiscoveRx beta-arrestin luminescence, antagonist mode; hits give low values; in the data active means max response below about -50%; inconclusive means no clear call, values can overlap the other calls; further: on the % scale 0 is the no-effect control and ±100 the full control effect
#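 Cells expressing the human receptor were seeded at 1500 cells/well, incubated overnight at 37 degrees C in 5% CO2, then exposed to library compounds with dopamine controls for 90 minutes at 37 degrees C before luminescent detection.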
# * marks the source's active call; other numbers are inactive results; ? = inconclusive; · = not tested or not shown; ! = not confirmed by another sample.
SMILES,D1 agonist,D1 potentiator,D3 ag,D1 antagonist,DRD3 antagonist
CCOC(=O)CC(NC(=O)CCc1c(C)nc2c(-c3ccccc3)c(C)nn2c1C)c1ccc(OC(C)C)cc1 (configuration not stated),1,1,36*,3,·
O=C(NCCCCNC(=O)c1ccc(Br)cc1)c1ccc(Br)cc1,0,-5,-11,-33*,10
Cc1ccc(CNC(=O)c2cnc(N(C)C)nc2)cc1,1,-1,2,-42*,·
O=C(CN1CCCCCC1)Nc1cc(C(F)(F)F)ccc1Cl,1,0,-6,3,-77*
CC(=O)Oc1ccc(C2(c3ccc(OC(C)=O)cc3)Oc3ccccc3NC2=O)cc1,·,·,11,·,·
COc1ccc(CN2C(=O)c3ccccc3C2c2nnnn2-c2ccc3c(c2)OCCO3)cc1OC (configuration not stated),·,·,2,·,19
Fc1cc(F)cc(Nc2nc(NC3CCCC3)nc(C3CO3)n2)c1 (configuration not stated),74*,-7,·,-37*,·
COc1cccc(NC(=O)C2CCN(S(=O)(=O)c3c(C)noc3C)CC2)c1,2,2,-6,-21,·
CCNC(=O)C1(C)CCCN(C(=O)c2cccnc2Oc2ccccc2)C1 (configuration not stated),·,·,7,·,0
C/C(=N\NC(=O)CSc1nc2ccccc2o1)c1cccc(O)c1,6,-4,8,-35*,13
O=C(O)Cn1c(O)c(C=Nc2ccccc2)sc1=S,0,-5,0,2,-63*!
N#Cc1ccc2[nH]c(CO)c(-c3ccccc3)c2c1,5,-16,6,-40*,24
Cn1c(=O)oc2cc(S(=O)(=O)NCCC(=O)N3CCN(c4ccccc4F)CC3)ccc21,0,-10,3,-9,2
CCOc1cc(CNc2ccc(O)cc2)ccc1OCc1ccc(Cl)cc1,2,-7,4,-30*,·
COc1ccc(-c2cc(C(F)(F)F)nc(SCC(=O)NCC(C)C)n2)cc1OC,1,-4,-13,-9,·
CC(CNC(=O)CN1C(=O)COc2ccc(S(=O)(=O)N3CCCCCC3)cc21)c1ccccc1 (configuration not stated),2,-6,-13,-8,·
O=C(CSc1oc(-c2ccccc2)nc1S(=O)(=O)c1ccccc1)c1ccccc1,6,1,53*,27,·
COc1ccc(N2CCN(c3ncnc4c3nc3n4CCCCC3)CC2)cc1,9,-4,1,-35*,·
Cc1cc(C)cc(C(=O)n2nc(C)c(S(=O)(=O)N3CCOCC3)c2C)c1,-2,-3,-5,2,·
CCOC(=O)C1=CN(CC)S(=O)(=O)NC1c1ccc(C(F)(F)F)cc1 (configuration not stated),·,·,-3,·,-17
COc1cc(OC)c(NC(=O)Nc2cccc(OCc3cc(=O)n4ccccc4n3)c2)cc1Cl,2,-6,6,-40*,·
O=C(C1=C(O)C(=O)N(CC2CCCO2)C1c1cccnc1)c1ccco1 (configuration not stated),0,-2,1,-30*,-25
Cc1ccc(OCC(=O)OC2CCCN(C)C2)cc1 (configuration not stated),1,0,1,0,-4
COc1ccc(-c2ccc(OC)c([C@H]3[C@H]4C=CC[C@@H](C)[C@@H]4C(=O)N3Cc3ccccc3)c2)cc1C,3,-2,-32,-5,0
CCOC(=O)C1CCN(C(=O)CC(C)c2ccccc2)CC1 (configuration not stated),1,-5,2,16,10
SMILES,D1 agonist,D1 potentiator,D3 ag,D1 antagonist,DRD3 antagonist
O=S(=O)(c1ccc2c(c1)OCCO2)N1CCN(S(=O)(=O)c2cccs2)CC1,0,-2,·,-2,·
Cc1ccc(S(=O)(=O)c2nnn3c2nc(N2CCC(C(N)=O)CC2)c2cc(Cl)ccc23)cc1C,2,-6,-11,-33*,·
Cc1ccc2nc(/C(C#N)=C/c3ccc(-c4cccc(Cl)c4)o3)[nH]c2c1,277*,1,5,1,·
N#Cc1cccc(NC(=O)COC(=O)Cn2nc(-c3ccccc3)oc2=O)c1,18,·,-4,-85*,-23
O=C(Nc1ccc(F)cc1)C1CCN(c2nc3ccccc3n3cccc23)CC1,3,2,2,17,·
Cc1ccc(NC(=O)c2cc(N3CCOCC3)nc3ccccc23)cc1,2,6,3,-3,18
Cc1ccccc1NC(=S)NCC1CCN(C(C)c2ccccc2)C1 (configuration not stated),0,-4,-14,-36*,?
N#CN1CCC(NC(=O)c2cccc(F)c2)CC1,2,-3,·,8,·
O=C(c1ccc(N2CCCC2=O)cc1)N1CCN(c2ccccc2Cl)CC1,1,-11,0,-49*,6
C=CCn1c(N)c(C(=O)Nc2ccccc2)c2nc3ccccc3nc21,4,-3,1,-36*,10
COc1ccc(NC(=O)N2CCN(c3nc(-c4cccc(OC)c4)cs3)CC2)cc1,-2,-4,51*,2,19
Cc1ccc(C)c(N2CCN(C(=O)CCNS(=O)(=O)c3ccc4c(c3)oc(=O)n4C)CC2)c1,11,-12,6,-35*,4

# Assay outcomes from PubChem.
